Results taken from PubChem BioAssay (EPA / NIEHS).
Values joined by “and” are separate entries in the source; they are usually repeats but may differ in a detail not shown here. Equal entries are not always repeated. Records with an inconclusive call do not appear. Some structures have more than one record in an assay (separate samples or runs), and their calls can disagree. Active and inactive are the calls of the source. Rule for the calls: active = hit-call score of the fitted dose curve at least 0.9, where 1 is the maximum; inconclusive = response in the unintended direction; inactive = score below 0.9.

Key:
[1] = target: human Peripheral-type Benzodiazepine Receptor (PBR), TSPO (gene 706) (UniProt P30536); assay: NVS_MP_hPBR: NovaScreen (NVS) Membrane Protein Assay for human Peripheral-type Benzodiazepine Receptor (PBR) (AID 2283331);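 note: hits reduce radioligand binding relative to DMSO baseline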
human Peripheral-type Benzodiazepine Receptor (PBR), TSPO (gene 706), sequence (P30536 whole entry, looked up): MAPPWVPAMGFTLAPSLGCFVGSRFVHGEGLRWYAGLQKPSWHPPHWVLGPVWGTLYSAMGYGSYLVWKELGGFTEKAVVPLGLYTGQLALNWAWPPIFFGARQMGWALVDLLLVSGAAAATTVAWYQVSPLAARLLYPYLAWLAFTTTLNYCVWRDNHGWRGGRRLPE
In short: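 Radioligand displacement on human colonic cell membranes, 1 h incubation; bound radioactivity by filtration and scintillation counting. Primary screen in duplicate at 25 uM single concentration, actives followed up in concentration series; loss of binding versus DMSO.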

[2] = target: rat Peripheral-type Benzodiazepine Receptor (PBR), Tspo (gene 24230) (UniProt P16257); assay: NVS_MP_rPBR: NovaScreen (NVS) Membrane Protein Assay for rat Peripheral-type Benzodiazepine Receptor (PBR) (AID 2283335)
rat Peripheral-type Benzodiazepine Receptor (PBR), Tspo (gene 24230), sequence (P16257 whole entry, looked up): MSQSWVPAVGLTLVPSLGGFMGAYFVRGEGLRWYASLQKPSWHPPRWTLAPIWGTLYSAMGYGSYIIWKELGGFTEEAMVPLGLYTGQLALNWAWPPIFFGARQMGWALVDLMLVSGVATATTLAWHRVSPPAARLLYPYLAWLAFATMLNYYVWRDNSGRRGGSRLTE
In short: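 Rat kidney membranes; radioligand binding with displacement, filter-based scintillation counting, 1 h incubation. Primary screen in duplicate at 25 uM, actives followed in concentration series; loss of binding vs DMSO.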

[3] = NVS_IC_rCaBTZCHL: NovaScreen (NVS) Ion Channel Assay for Calcium Channel, Type L, Benzothiazepine Site (CaBTZCHL) (AID 2283337)
In short: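 Radioligand displacement at the benzothiazepine site using rat cortical membranes; bound label measured by filtration and scintillation counting 1.5 h after dosing. Single-point 25 uM in duplicate, then concentration series; DMSO baseline.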

[4] = target: rat Thyrotropin Releasing Hormone Receptor (TRH), Trhr (gene 25570) (UniProt Q01717); assay: NVS_GPCR_rTRH: NovaScreen (NVS) G Protein-Coupled Receptor Assay for rat Thyrotropin Releasing Hormone Receptor (TRH) (AID 2283329);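 note: hit means lower bound tracer signal versus DMSO baseline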
rat Thyrotropin Releasing Hormone Receptor (TRH), Trhr (gene 25570), sequence (Q01717 whole entry, looked up): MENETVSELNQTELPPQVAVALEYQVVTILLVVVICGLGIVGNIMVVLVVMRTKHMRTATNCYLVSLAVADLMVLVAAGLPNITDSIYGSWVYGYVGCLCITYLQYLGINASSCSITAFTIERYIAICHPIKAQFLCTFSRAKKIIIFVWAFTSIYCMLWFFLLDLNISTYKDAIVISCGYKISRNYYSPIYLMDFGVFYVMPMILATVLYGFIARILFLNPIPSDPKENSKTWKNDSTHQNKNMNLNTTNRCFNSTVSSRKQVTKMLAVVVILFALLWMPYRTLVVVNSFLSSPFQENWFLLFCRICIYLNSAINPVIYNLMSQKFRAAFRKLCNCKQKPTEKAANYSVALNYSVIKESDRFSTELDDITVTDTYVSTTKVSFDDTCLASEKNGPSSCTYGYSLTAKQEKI
In short: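 Cell-free radioligand binding on rat forebrain membranes; bound tracer measured by filter-based scintillation counting 4 hours after dosing. Loss of signal versus DMSO baseline indicates displacement; primary screen at 25 uM in duplicate, actives then run in concentration series.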

[5] = target: rat Opioid Receptor, Non-selective Sodium (Na+) Binding, Oprm1 (gene 25601) (UniProt P33535); assay: NVS_GPCR_rOpiate_NonSelectiveNa: NovaScreen (NVS) G Protein-Coupled Receptor Assay for rat Opioid Receptor, Non-selective Sodium (Na+) Binding (AID 2283311)
rat Opioid Receptor, Non-selective Sodium (Na+) Binding, Oprm1 (gene 25601), sequence (P33535 whole entry, looked up): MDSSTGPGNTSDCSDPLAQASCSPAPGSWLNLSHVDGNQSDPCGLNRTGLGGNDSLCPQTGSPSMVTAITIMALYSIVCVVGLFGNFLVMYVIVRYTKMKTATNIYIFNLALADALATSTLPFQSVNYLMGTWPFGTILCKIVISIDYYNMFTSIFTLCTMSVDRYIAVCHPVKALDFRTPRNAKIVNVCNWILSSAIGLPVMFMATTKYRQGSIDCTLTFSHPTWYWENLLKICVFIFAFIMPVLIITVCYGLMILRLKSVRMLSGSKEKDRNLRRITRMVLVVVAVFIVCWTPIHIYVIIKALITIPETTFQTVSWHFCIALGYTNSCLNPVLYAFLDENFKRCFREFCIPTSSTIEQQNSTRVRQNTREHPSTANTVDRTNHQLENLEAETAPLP
In short: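 Rat forebrain membranes, radioligand displacement with filter scintillation counting, 1.5 h incubation. Screened in duplicate at 25 µM; hits then run in concentration-response up to 50 µM; loss of binding fitted versus DMSO.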

[6] = target: rat Vasopressin 1 Receptor (V1), Avpr1a (gene 25107) (UniProt P30560); assay: NVS_GPCR_rV1: NovaScreen (NVS) G Protein-Coupled Receptor Assay for rat Vasopressin 1 Receptor (V1) (AID 2283316)
rat Vasopressin 1 Receptor (V1), Avpr1a (gene 25107), sequence (P30560 whole entry, looked up): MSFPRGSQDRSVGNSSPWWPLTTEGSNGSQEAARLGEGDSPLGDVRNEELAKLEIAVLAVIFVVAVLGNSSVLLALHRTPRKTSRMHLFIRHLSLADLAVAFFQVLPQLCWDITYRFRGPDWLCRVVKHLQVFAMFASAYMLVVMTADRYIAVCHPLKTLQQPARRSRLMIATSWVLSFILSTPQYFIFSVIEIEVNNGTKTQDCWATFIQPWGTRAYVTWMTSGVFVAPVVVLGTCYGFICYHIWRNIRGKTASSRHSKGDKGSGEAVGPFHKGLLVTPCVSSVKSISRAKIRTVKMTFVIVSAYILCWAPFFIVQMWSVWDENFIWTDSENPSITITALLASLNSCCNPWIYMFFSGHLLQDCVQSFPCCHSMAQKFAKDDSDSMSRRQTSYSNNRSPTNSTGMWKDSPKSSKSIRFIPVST
In short: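 Radioligand binding on rat liver membranes, 1.5 h incubation, filter-based scintillation counting. Single 25 uM screen in duplicate; chemicals meeting threshold (e.g. 30% inhibition) run in concentration-response up to 50 uM.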

[7] = target: rat Opioid Receptor, Non-selective Binding, Oprm1 (gene 25601) (UniProt P33535); assay: NVS_GPCR_rOpiate_NonSelective: NovaScreen (NVS) G Protein-Coupled Receptor Assay for rat Opioid Receptor, Non-selective Binding (AID 2283318)
rat Opioid Receptor, Non-selective Binding, Oprm1 (gene 25601), sequence (P33535 whole entry, looked up): as the sequence (P33535 whole entry, looked up) above
In short: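 Rat forebrain membranes, cell-free radioligand binding with filter-based scintillation counting, read 1.5 h after dosing. Primary screen in duplicate at 25 uM; actives retested in concentration series. Loss of signal versus DMSO baseline scored.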

[8] = target: Sodium channel protein type 1 subunit alpha (Rattus norvegicus) (UniProt P04774); assay: NVS_IC_rNaCh_site2: NovaScreen (NVS) Ion Channel Assay for rat Sodium Channel, Site 2 (NaCh) (AID 2283322);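 note: hit means loss of radioligand binding signal relative to DMSO so AC50 marks displacement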
In short: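 Membranes: rat forebrain. Format: competitive radioligand displacement, filter separation, scintillation readout, 1 h exposure. Primary screen in duplicate at 25 uM; actives retested in concentration series.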

[9] = target: rat Neonicotinoid receptor (NNR), Chrna7 (gene 25302) (UniProt Q05941); assay: NVS_LGIC_rNNR_BungSens: NovaScreen (NVS) Ligand-Gated Ion Channel Assay for rat Neonicotinoid receptor (NNR) (AID 2283315)
rat Neonicotinoid receptor (NNR), Chrna7 (gene 25302), sequence (Q05941 whole entry, looked up): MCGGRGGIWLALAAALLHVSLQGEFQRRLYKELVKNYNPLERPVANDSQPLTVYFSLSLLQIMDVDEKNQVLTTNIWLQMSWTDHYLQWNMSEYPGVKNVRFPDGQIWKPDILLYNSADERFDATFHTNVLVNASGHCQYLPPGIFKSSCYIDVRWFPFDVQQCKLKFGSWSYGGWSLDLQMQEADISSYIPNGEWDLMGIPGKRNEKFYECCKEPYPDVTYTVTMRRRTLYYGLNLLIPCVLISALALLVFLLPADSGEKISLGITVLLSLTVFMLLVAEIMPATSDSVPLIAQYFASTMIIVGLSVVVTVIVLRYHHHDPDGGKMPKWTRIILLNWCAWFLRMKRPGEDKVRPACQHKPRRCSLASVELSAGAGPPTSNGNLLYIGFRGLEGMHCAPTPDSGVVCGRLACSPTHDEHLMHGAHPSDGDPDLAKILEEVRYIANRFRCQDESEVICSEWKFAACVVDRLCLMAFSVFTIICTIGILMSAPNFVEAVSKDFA
In short: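 Radioligand displacement binding on rat cortical membranes, 2.5 h incubation, filtration and scintillation counting. Loss of specific binding fitted relative to DMSO.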

[10] = target: bovine Gamma-Aminobutyric Acid Type A Receptor BDZ, alpha 5 site (GABARa5), GABRA5 (gene 523515) (UniProt Q08E50); assay: NVS_LGIC_bGABARa5: NovaScreen (NVS) Ligand-Gated Ion Channel Assay for bovine Gamma-Aminobutyric Acid Type A Receptor BDZ, alpha 5 site (GABARa5) (AID 2283323)
In short: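 Radioligand competitive displacement binding on bovine hippocampal membranes, read 1 hr after dosing by filter-based scintillation counting. Primary screen at 25 uM in duplicate; actives (e.g. ≥30% inhibition) then run in concentration-response up to 50 uM.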

[11] = target: rat Adrenergic Receptor, Beta (Adrb), Non-selective Binding, Adrb1 (gene 24925) (UniProt P18090); assay: NVS_GPCR_rAdrb_NonSelective: NovaScreen (NVS) G Protein-Coupled Receptor Assay for rat Adrenergic Receptor, Beta (Adrb), Non-selective Binding (AID 2283298)
rat Adrenergic Receptor, Beta (Adrb), Non-selective Binding, Adrb1 (gene 24925), sequence (P18090 whole entry, looked up): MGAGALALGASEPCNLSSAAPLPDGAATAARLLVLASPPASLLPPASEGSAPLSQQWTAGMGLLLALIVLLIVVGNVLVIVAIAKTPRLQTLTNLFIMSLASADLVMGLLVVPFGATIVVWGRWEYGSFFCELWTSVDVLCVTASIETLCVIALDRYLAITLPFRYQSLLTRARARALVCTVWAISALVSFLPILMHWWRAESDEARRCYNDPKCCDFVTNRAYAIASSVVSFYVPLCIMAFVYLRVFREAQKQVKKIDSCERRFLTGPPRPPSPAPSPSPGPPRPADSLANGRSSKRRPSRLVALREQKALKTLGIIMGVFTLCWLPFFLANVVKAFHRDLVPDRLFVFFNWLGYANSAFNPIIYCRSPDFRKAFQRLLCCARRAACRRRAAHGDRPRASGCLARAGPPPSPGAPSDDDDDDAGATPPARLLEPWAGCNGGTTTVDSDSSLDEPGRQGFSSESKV
In short: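 Non-selective beta-adrenergic radioligand binding in rat cortical membranes, 1 h incubation, filter-based scintillation read-out. Primary screen 25 uM in duplicate; hits retested in concentration-response up to 50 uM, DMSO baseline.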

[12] = target: bovine Gamma-Aminobutyric Acid Type A Receptor Agonist (GABAR Agonist), GABRA1 (gene 780973) (UniProt P08219); assay: NVS_LGIC_bGABAR_Agonist: NovaScreen (NVS) Ligand-Gated Ion Channel Assay for bovine Gamma-Aminobutyric Acid Type A Receptor Agonist (GABAR Agonist) (AID 2283338)
In short: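 Radioligand binding to bovine cerebellar membranes in agonist format, read by filter-based scintillation counting after 1 h. Primary screen in duplicate at 25 uM, with actives followed in concentration series. Gain of signal versus DMSO.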

[13] = system: guinea pig Histamine Receptor (H2), gene 100729734; assay: NVS_GPCR_gH2: NovaScreen (NVS) G Protein-Coupled Receptor Assay for guinea pig Histamine Receptor (H2) (AID 2283342)
In short: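 Radioligand displacement on guinea pig striatal membranes, 1 h after dosing, filter-based scintillation counting; loss of signal versus DMSO. Single-point screen at 25 uM in duplicate, then concentration-response up to 50 uM.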

[14] = system: rat Adrenergic, Alpha 1B Receptor (Adra1B), gene 24173; assay: NVS_GPCR_rAdra1B: NovaScreen (NVS) G Protein-Coupled Receptor Assay for rat Adrenergic, Alpha 1B Receptor (Adra1B) (AID 2283297)
In short: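 Rat liver membranes, radioligand displacement with filter-based scintillation detection, 1 h incubation. Primary screen in duplicate at 25 uM; actives retested in concentration series; activity relative to DMSO.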

[15] = target: rat Histamine Receptor (H3), Hrh3 (gene 85268) (UniProt Q9QYN8); assay: NVS_GPCR_rH3: NovaScreen (NVS) G Protein-Coupled Receptor Assay for rat Histamine Receptor (H3) (AID 2283303)
rat Histamine Receptor (H3), Hrh3 (gene 85268), sequence (Q9QYN8 whole entry, looked up): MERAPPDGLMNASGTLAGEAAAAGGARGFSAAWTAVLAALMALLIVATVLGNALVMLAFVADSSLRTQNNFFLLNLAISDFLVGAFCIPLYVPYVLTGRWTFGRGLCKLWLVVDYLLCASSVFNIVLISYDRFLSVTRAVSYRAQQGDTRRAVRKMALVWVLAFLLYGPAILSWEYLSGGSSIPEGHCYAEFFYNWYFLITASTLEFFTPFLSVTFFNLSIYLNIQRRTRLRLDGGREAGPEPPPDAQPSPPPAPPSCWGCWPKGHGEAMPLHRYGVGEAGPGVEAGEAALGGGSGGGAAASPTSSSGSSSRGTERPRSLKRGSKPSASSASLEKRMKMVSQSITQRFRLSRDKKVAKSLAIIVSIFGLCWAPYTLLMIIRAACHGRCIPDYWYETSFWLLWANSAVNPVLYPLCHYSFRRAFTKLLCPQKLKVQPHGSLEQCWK
In short: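 Rat forebrain membranes incubated 1 h with compound; radioligand displacement measured by filter-based scintillation counting. Single-concentration duplicates at 25 µM, then concentration-response up to 50 µM, relative to DMSO.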

[16] = target: Adra2b (gene 24174) (UniProt P19328); assay: NVS_GPCR_rmAdra2B: NovaScreen (NVS) G Protein-Coupled Receptor Assay for hybird cells Adrenergic, Alpha 2B Receptor (Adra2B) (AID 2283306)
Adra2b (gene 24174), sequence (P19328 whole entry, looked up): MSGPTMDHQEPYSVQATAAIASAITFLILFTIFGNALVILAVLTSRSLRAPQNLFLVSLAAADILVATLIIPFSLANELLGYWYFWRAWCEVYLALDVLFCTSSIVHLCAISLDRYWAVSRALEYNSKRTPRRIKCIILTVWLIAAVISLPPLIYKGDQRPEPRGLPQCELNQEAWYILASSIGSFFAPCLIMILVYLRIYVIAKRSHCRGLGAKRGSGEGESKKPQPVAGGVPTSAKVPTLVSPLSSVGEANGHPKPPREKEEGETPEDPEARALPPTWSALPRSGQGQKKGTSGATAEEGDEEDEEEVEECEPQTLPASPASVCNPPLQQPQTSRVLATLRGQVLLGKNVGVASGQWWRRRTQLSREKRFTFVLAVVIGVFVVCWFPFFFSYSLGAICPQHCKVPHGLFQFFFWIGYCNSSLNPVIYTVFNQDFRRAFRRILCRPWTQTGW
In short: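 Radioligand filter-binding assay on membrane proteins from neuroglioma/blastoma hybrid cells (rodent), 1 h after dosing; scintillation counting, loss of signal vs DMSO. Primary screen in duplicate at 25 uM, actives then run in concentration series.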

[17] = target: rat Glutamate Metabotropic Receptor 5 (MGluR5), Grm5 (gene 24418) (UniProt P31424); assay: NVS_GPCR_rmMGluR5: NovaScreen (NVS) G Protein-Coupled Receptor Assay for rat Glutamate Metabotropic Receptor 5 (MGluR5) (AID 2283307)
rat Glutamate Metabotropic Receptor 5 (MGluR5), Grm5 (gene 24418), sequence (P31424 whole entry, looked up): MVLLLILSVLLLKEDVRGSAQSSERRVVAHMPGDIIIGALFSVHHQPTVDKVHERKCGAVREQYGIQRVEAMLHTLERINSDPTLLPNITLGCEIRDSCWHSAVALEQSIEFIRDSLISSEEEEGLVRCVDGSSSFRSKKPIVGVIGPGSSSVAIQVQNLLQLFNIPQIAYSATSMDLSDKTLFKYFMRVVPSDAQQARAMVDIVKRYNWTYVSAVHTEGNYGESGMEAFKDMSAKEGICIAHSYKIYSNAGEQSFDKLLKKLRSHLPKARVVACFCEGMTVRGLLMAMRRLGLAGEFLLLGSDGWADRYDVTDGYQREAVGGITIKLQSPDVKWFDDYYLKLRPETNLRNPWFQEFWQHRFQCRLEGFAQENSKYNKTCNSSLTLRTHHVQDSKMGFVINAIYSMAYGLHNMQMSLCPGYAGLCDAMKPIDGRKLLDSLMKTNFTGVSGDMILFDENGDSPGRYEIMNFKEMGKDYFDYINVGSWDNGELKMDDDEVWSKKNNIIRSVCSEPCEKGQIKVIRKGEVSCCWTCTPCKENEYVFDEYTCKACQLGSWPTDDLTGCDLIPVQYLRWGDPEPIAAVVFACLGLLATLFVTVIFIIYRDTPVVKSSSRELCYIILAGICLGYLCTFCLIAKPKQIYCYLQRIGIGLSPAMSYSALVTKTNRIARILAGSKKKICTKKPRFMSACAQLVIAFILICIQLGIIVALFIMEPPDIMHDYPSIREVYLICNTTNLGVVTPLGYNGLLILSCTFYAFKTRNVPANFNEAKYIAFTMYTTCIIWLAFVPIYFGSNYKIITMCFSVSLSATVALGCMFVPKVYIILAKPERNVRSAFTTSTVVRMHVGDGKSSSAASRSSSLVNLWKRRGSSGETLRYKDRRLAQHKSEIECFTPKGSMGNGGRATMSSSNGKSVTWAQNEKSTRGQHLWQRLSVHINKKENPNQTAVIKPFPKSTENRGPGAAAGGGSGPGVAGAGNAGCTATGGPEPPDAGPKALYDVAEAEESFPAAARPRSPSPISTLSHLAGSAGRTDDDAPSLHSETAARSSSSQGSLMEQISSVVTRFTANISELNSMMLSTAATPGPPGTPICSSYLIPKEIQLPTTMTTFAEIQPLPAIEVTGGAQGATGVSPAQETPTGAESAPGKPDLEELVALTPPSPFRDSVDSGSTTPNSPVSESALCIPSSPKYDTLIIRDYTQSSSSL
In short: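 Rat whole-brain membrane preparation; filter-based radioligand binding read by scintillation counting, 1.5 h after dosing. Single-point screen at 25 uM in duplicate; hits over threshold (e.g. 30% inhibition) retested in concentration-response up to 50 uM; loss of signal vs DMSO.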

[18] = target: rat Neurokinin-1 Receptor (NK1), Tacr1 (gene 24807) (UniProt P14600); assay: NVS_GPCR_rNK1: NovaScreen (NVS) G Protein-Coupled Receptor Assay for rat Neurokinin-1 Receptor (NK1) (AID 2283309)
In short: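 Rat submaxillary gland membranes; radioligand displacement read by filter-based scintillation counting after 1 h. Primary screen in duplicate at 25 uM; actives retested in concentration series; loss of binding fitted versus DMSO.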

[19] = target: rat Gamma-Aminobutyric Acid Type A Receptor, Non-Selective (GABAR-NonSelective), Gabra1 (gene 29705) (UniProt P62813); assay: NVS_LGIC_rGABAR_NonSelective: NovaScreen (NVS) Ligand-Gated Ion Channel Assay for rat Gamma-Aminobutyric Acid Type A Receptor, Non-Selective (GABAR-NonSelective) (AID 2283326)
In short: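 Radioligand displacement on rat whole-brain extract, 1 h, filter scintillation readout; signal loss fitted versus DMSO. Primary screen in duplicate at 25 uM; hits (e.g. ≥30% inhibition) retested in concentration-response up to 50 uM.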

[20] = target: Voltage-gated inwardly rectifying potassium channel KCNH2 (Homo sapiens) (UniProt Q12809); assay: NVS_IC_hKhERGCh: NovaScreen (NVS) Ion Channel Assay for human Potassium Channel ERG (KhERGCh) (AID 2283333)
In short: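 Cell-free radioligand competition binding on hERG protein extracted from CHO cells, read by filter-based scintillation counting 0.75 h after dosing. Primary screen at 25 uM in duplicate, actives followed in concentration series. Signal loss fitted versus DMSO.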

Q: What does the source list for `CCCCCCOc1ccc(O)cc1`?
A: AC50 [1]: 7.77 µM (active); AC50 [2]: 6.49 µM (active)

Q: With `C=C1CC/C=C(\C)CC[C@@H]2[C@@H]1CC2(C)C` as the molecule, how does the outcome [3] read?
A: inactive

Q: Which outcome [4] does the source give for `CCCCCC(=O)O[C@]1(C(C)=O)CC[C@H]2[C@@H]3CCC4=CC(=O)CC[C@]4(C)[C@H]3CC[C@@]21C` here?
A: inactive

Q: Which outcome [5] does the source give for `C#C[C@]1(O)CC[C@H]2[C@@H]3CCc4cc(O)ccc4[C@H]3CC[C@@]21C` here?
A: inactive

Q: And the AC50 [6]?
A: 25 µM (active)

Q: What about the AC50 [7] of the same molecule?
A: 20.5 µM (active)

Q: And the outcome [8]?
A: inactive

Q: What about the AC50 [1] of the same molecule?
A: 2.52 µM (active) and 13.7 µM (active) and 11.4 µM (active)

Q: And the AC50 [2]?
A: 4.59 µM (active)

Q: What about the outcome [2] of the same molecule?
A: inactive

Q: For `CC(C)C(=O)c1ccccc1`, which outcome [4] is on record?
A: inactive

Q: With `CCCc1ccc(N)cc1` as the molecule, how does the outcome [4] read?
A: inactive

Q: With `CCCCCCCCOS(=O)(=O)O` as the molecule, how does the outcome [4] read?
A: inactive

Q: For `CC1(C)[C@H](C=C(Cl)Cl)[C@H]1C(=O)OCc1cccc(Oc2ccccc2)c1`, which outcome [2] is on record?
A: inactive

Q: With `CN1CCc2cccc3c2[C@H]1Cc1ccc(O)c(O)c1-3` as the molecule, how does the AC50 [1] read?
A: 1.83 µM (active)

Q: For `Cc1cc(O)c(C)c(C)c1O`, which outcome [9] is on record?
A: inactive

Q: Which AC50 [1] does the source give for `C=CC(=O)OCC(CO)(COC(=O)C=C)COC(=O)C=C` here?
A: 11 µM (active)

Q: Which outcome [10] does the source give for `C=C(C)C(N)=O` here?
A: inactive

Q: For `C1CCCNCC1`, which outcome [4] is on record?
A: inactive

Q: With `CC/C(=C(\c1ccccc1)c1ccc(OCCN(C)C)cc1)c1ccccc1` as the molecule, how does the AC50 [11] read?
A: 5.74 µM (active)

Q: What about the outcome [5] of the same molecule?
A: inactive

Q: What about the outcome [9] of the same molecule?
A: inactive

Q: What about the outcome [6] of the same molecule?
A: inactive

Q: And the outcome [7]?
A: inactive

Q: And the AC50 [8]?
A: 1.56 µM (active)

Q: And the AC50 [3]?
A: 938 nM (active) and 874 nM (active)

Q: What about the outcome [12] of the same molecule?
A: inactive

Q: What about the AC50 [13] of the same molecule?
A: 4.7 µM (active) and 1.19 µM (active)

Q: Which AC50 [14] does the source give for `O=C(c1ccc(OCCN2CCCCC2)cc1)c1c(-c2ccc(O)cc2)sc2cc(O)ccc12` here?
A: 5.62 µM (active)

Q: What about the AC50 [15] of the same molecule?
A: 25 µM (active)

Q: And the AC50 [16]?
A: 10.7 µM (active)

Q: What about the outcome [17] of the same molecule?
A: inactive

Q: And the AC50 [18]?
A: 18.2 µM (active)

Q: What about the AC50 [5] of the same molecule?
A: 1.96 µM (active)

Q: And the outcome [9]?
A: inactive

Q: And the AC50 [7]?
A: 3.64 µM (active)

Q: And the AC50 [8]?
A: 0.869 µM (active)

Q: And the outcome [19]?
A: inactive

Q: And the outcome [4]?
A: inactive

Q: What about the AC50 [20] of the same molecule?
A: 5.34 µM (active)

Q: What about the AC50 [2] of the same molecule?
A: 6.31 µM (active)

Q: What about the outcome [3] of the same molecule?
A: inactive

Q: And the AC50 [13]?
A: 4.18 µM (active)
